Measurements reported in PubChem BioAssay (EPA / NIEHS).
The source made the active and inactive calls. Rule for the calls: active = hit-call score of the fitted dose curve at least 0.9, where 1 is the maximum; inactive = score below 0.9.

How the values were obtained:
Conditions in all cases: mRNA level, 48 h; actives raise or lower the signal
[1] = read-out: Glutamate-cysteine ligase regulatory (GCLM), GCLM (gene 2730); assay: LTEA_HepaRG_GCLM: Life Technologies and Expression Analysis (LTEA) Assay for Glutamate-cysteine ligase regulatory (GCLM) using HepaRG (AID 2283500)
Procedure, shortened: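 HepaRG, 48 h dosing, 100 uM top, half-log x8, 0.5% DMSO vehicle. Readout: GCLM mRNA by TaqMan qRT-PCR, housekeeping-normalized (ACTB/GAPDH/POLR2A). Curves fit bidirectionally vs DMSO baseline.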

[2] = read-out: Glutathione S-transferase M3 (GSTM3), GSTM3 (gene 2947); assay: LTEA_HepaRG_GSTM3: Life Technologies and Expression Analysis (LTEA) Assay for Glutathione S-transferase M3 (GSTM3) using HepaRG (AID 2283501)
Procedure, shortened: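 Differentiated human HepaRG cells were exposed in duplicate for 48 h in serum-free induction medium, 8 points from 100 uM top in half-log steps, 0.5% DMSO. GSTM3 mRNA was measured by TaqMan qRT-PCR, normalized to ACTB, GAPDH and POLR2A; bidirectional fit versus DMSO.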

[3] = read-out: Heat shock 70 kDa protein 1 (HSPA1A), gene 3303; assay: LTEA_HepaRG_HSPA1A: Life Technologies and Expression Analysis (LTEA) Assay for Heat shock 70 kDa protein 1 (HSPA1A) using HepaRG (AID 2283502)
Procedure, shortened: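 HepaRG, 48 h exposure, 8-pt half-log CRC from 100 uM in 0.5% DMSO, duplicates. Readout: TaqMan qRT-PCR of HSPA1A mRNA, housekeeping-normalized (ACTB/GAPDH/POLR2A). Bidirectional fit vs 0.5% DMSO baseline.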

[4] = read-out: Hypoxia-inducible factor 1-alpha (Homo sapiens) (UniProt Q16665); assay: LTEA_HepaRG_HIF1A: Life Technologies and Expression Analysis (LTEA) Assay for Hypoxia-inducible factor 1 (HIF1A) Trancription factor using HepaRG (AID 2283503)
Procedure, shortened: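 Gain- or loss-of-signal HIF1A mRNA changes are fitted against a DMSO baseline. HepaRG cultures receive eight concentrations, highest 100 uM, for 48 h in serum-free induction medium with 0.5% DMSO.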

[5] = read-out: 3-Hydroxy-3-Methylglutaryl-CoA Synthase 2 (HMGCS2), HMGCS2 (gene 3158); assay: LTEA_HepaRG_HMGCS2: Life Technologies and Expression Analysis (LTEA) Assay for 3-Hydroxy-3-Methylglutaryl-CoA Synthase 2 (HMGCS2) using HepaRG (AID 2283504)
Procedure, shortened: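 Human HepaRG cells in serum-free induction medium were exposed in duplicate for 48 h to 8-point half-log series from 100 uM top in 0.5% DMSO. HMGCS2 mRNA measured by TaqMan qRT-PCR, normalised to ACTB, GAPDH, POLR2A; bidirectional fit versus DMSO.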

[6] = read-out: HGF (gene 3082); assay: LTEA_HepaRG_HGF: Life Technologies and Expression Analysis (LTEA) Assay for Hepatocyte Growth Facto (HGF) using HepaRG (AID 2283505)
Procedure, shortened: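 Differentiated HepaRG cells in serum-free induction medium exposed 48 h in duplicate, 8 half-log concentrations from 100 uM in 0.5% DMSO. HGF mRNA by qRT-PCR, normalised to ACTB, GAPDH, POLR2A; bidirectional fitting.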

[7] = read-out: Insulin Like Growth Factor 1 (IGF1), IGF1 (gene 3479); assay: LTEA_HepaRG_IGF1: Life Technologies and Expression Analysis (LTEA) Assay for Insulin Like Growth Factor 1 (IGF1) using HepaRG (AID 2283506)
Procedure, shortened: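 qRT-PCR readout of IGF1 mRNA, normalized to three housekeeping genes, after 48 h chemical exposure of HepaRG cells. Concentrations: 8-point half-log series, top 100 uM, 0.5% DMSO vehicle. Gain or loss fitted against DMSO baseline.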

[8] = read-out: Intercellular Adhesion Molecule 1 (ICAM1), ICAM1 (gene 3383); assay: LTEA_HepaRG_ICAM1: Life Technologies and Expression Analysis (LTEA) Assay for Intercellular Adhesion Molecule 1 (ICAM1) using HepaRG (AID 2283507)
Procedure, shortened: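 Differentiated human HepaRG cells in serum-free induction medium exposed 48 h in duplicate to 8 half-log concentrations (top 100 uM, 0.5% DMSO). ICAM1 mRNA quantified by TaqMan qRT-PCR, normalized to ACTB, GAPDH and POLR2A; bidirectional fitting versus DMSO.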

[9] = read-out: Insulin-like growth factor-binding protein 1 (IGFBP1), IGFBP1 (gene 3484); assay: LTEA_HepaRG_IGFBP1: Life Technologies and Expression Analysis (LTEA) Assay for Insulin-like growth factor-binding protein 1 (IGFBP1) using HepaRG (AID 2283508)
Procedure, shortened: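 HepaRG cells, plated 48 h then switched to serum-free induction medium, exposed in duplicate for 48 h to 8-point half-log series from 100 uM in 0.5% DMSO. mRNA measured by qRT-PCR, normalized to ACTB/GAPDH/POLR2A; bidirectional fit versus DMSO.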

[10] = read-out: Interleukin 6 (IL6), IL6 (gene 3569); assay: LTEA_HepaRG_IL6: Life Technologies and Expression Analysis (LTEA) Assay for Interleukin 6 (IL6) using HepaRG (AID 2283509)
Procedure, shortened: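 qRT-PCR read-out of IL6 transcript, normalized to three housekeeping genes, after 48 h chemical exposure of HepaRG cells; 8-point half-log series, top 100 uM, 0.5% DMSO vehicle. Bidirectional curve fitting against DMSO baseline.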

[11] = read-out: Interleukin 6 Receptor (IL6R), IL6R (gene 3570); assay: LTEA_HepaRG_IL6R: Life Technologies and Expression Analysis (LTEA) Assay for Interleukin 6 Receptor (IL6R) using HepaRG (AID 2283510)
Procedure, shortened: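 HepaRG, 48 h exposure, 8-pt half-log series, top 100 uM, 0.5% DMSO vehicle, duplicates. Read-out: TaqMan qRT-PCR of IL6R transcript, housekeeping-gene normalized. Gain or loss fitted relative to DMSO baseline.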

[12] = read-out: Potassium channel subfamily K member 1 (KCNK1), KCNK1 (gene 3775); assay: LTEA_HepaRG_KCNK1: Life Technologies and Expression Analysis (LTEA) Assay for Potassium channel subfamily K member 1 (KCNK1) using HepaRG (AID 2283511)
Procedure, shortened: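 HepaRG, 48 h exposure, 8-pt half-log series top 100 uM, 0.5% DMSO vehicle, duplicates. Readout: KCNK1 transcript by qRT-PCR (Fluidigm array), housekeeping-normalized; bidirectional curve fit relative to DMSO baseline.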

[13] = read-out: Keratin 19 (KRT19), KRT19 (gene 3880); assay: LTEA_HepaRG_KRT19: Life Technologies and Expression Analysis (LTEA) Assay for Keratin 19 (KRT19) using HepaRG (AID 2283512)
Procedure, shortened: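 Differentiated HepaRG cells in serum-free induction medium, exposed 48 h in duplicate to 8 half-log concentrations up to 100 uM in 0.5% DMSO. KRT19 mRNA by qRT-PCR, normalized to ACTB, GAPDH, POLR2A; bidirectional fit vs DMSO.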

[14] = read-out: JUN Transcription Factor, JUN (gene 3725); assay: LTEA_HepaRG_JUN: Life Technologies and Expression Analysis (LTEA) Assay for JUN Transcription Factor using HepaRG (AID 2283513)
Procedure, shortened: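 HepaRG, 48 h exposure, 8-pt half-log series top 100 uM, 0.5% DMSO, duplicate. JUN mRNA by qRT-PCR (Fluidigm), housekeeping-normalized (ACTB/GAPDH/POLR2A); bidirectional curve fit vs DMSO baseline.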

[15] = read-out: Lipase C (LIPC), LIPC (gene 3990); assay: LTEA_HepaRG_LIPC: Life Technologies and Expression Analysis (LTEA) Assay for Lipase C (LIPC) using HepaRG (AID 2283514)
Procedure, shortened: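 HepaRG, 48 h exposure, 8-pt half-log series from 100 uM in 0.5% DMSO, duplicates. Readout: LIPC mRNA by Fluidigm qRT-PCR, housekeeping-normalized (ACTB/GAPDH/POLR2A). Gain or loss fitted bidirectionally against DMSO baseline.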

[16] = read-out: Lipoprotein lipase (LPL), LPL (gene 4023); assay: LTEA_HepaRG_LPL: Life Technologies and Expression Analysis (LTEA) Assay for Lipoprotein lipase (LPL) using HepaRG (AID 2283515)
Procedure, shortened: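 HepaRG, 48 h exposure, 8-pt half-log dilutions from 100 uM, 0.5% DMSO vehicle, duplicates; qRT-PCR (Fluidigm array) of LPL mRNA vs housekeeping genes; bidirectional curve fit relative to DMSO baseline.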

[17] = read-out: MicroRNA 122 (MIR122), gene 406906; assay: LTEA_HepaRG_MIR122: Life Technologies and Expression Analysis (LTEA) Assay for MicroRNA 122 (MIR122) using HepaRG (AID 2283516); note: the transcript read is the microRNA miR-122
Procedure, shortened: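 qRT-PCR read-out (TaqMan, Fluidigm array), normalized to three housekeeping genes; HepaRG cells dosed 48 h at 8 concentrations up to 100 uM in 0.5% DMSO, duplicate; gain or loss fitted against DMSO baseline.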

[18] = read-out: matrix metalloproteinase-10 (MMP10), MMP10 (gene 4319); assay: LTEA_HepaRG_MMP10: Life Technologies and Expression Analysis (LTEA) Assay for matrix metalloproteinase-10 (MMP10) using HepaRG (AID 2283517)
Procedure, shortened: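 Transcript levels come from Fluidigm qRT-PCR normalized to three housekeeping genes, with curves fitted bidirectionally against 0.5% DMSO. Human HepaRG cells were dosed for 48 hours at concentrations up to 100 uM.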

[19] = read-out: MYC, MYC (gene 4609); assay: LTEA_HepaRG_MYC: Life Technologies and Expression Analysis (LTEA) Assay for MYC using HepaRG (AID 2283518)
Procedure, shortened: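 Differentiated HepaRG cells exposed 48 h in serum-free induction medium to 8 concentrations (top 100 uM, half-log steps; 0.5% DMSO), duplicate. MYC mRNA measured by Fluidigm qRT-PCR, normalized to ACTB, GAPDH, POLR2A; bidirectional fit versus DMSO.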

[20] = read-out: matrix metalloproteinase-3 (MMP3), MMP3 (gene 4314); assay: LTEA_HepaRG_MMP3: Life Technologies and Expression Analysis (LTEA) Assay for matrix metalloproteinase-3 (MMP3) using HepaRG (AID 2283519)
Procedure, shortened: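 qRT-PCR read-out of MMP3 mRNA (normalised to three housekeeping genes) in HepaRG liver cells after 48 h chemical exposure; 8-point half-log series, top 100 uM, 0.5% DMSO vehicle. Bidirectional curve fitting against DMSO baseline.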

Measured: AC50

Chain of Hypoxia-inducible factor 1-alpha (Homo sapiens) (Q16665 whole entry, looked up): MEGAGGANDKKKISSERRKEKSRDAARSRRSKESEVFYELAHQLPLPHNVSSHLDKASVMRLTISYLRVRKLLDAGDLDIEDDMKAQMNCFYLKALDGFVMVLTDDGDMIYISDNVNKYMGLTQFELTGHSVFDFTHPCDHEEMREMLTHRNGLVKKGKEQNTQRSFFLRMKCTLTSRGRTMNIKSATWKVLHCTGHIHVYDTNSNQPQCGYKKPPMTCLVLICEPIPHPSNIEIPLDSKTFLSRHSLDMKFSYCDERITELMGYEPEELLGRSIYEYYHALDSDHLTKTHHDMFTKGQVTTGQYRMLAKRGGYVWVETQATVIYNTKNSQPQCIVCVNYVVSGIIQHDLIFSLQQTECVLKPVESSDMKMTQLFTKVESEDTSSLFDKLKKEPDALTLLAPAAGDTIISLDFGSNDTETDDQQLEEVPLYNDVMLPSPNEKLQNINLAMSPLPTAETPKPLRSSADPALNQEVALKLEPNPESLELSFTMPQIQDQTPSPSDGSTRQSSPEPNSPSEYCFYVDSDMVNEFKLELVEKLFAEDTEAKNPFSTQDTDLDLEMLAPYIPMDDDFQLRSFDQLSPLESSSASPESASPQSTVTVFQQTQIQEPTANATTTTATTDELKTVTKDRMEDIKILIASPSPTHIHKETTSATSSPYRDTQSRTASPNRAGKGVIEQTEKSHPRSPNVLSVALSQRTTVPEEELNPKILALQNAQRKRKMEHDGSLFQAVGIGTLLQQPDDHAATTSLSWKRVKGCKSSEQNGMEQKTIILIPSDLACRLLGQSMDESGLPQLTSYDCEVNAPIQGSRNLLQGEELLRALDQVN

OC(c1ccc(Cl)cc1)(c1ccc(Cl)cc1)C(Cl)(Cl)Cl
inactive: [1] | [4] | [6] | [11] | [14] | [16]
active: [2] 81.2 µM | [3] 89.3 µM | [5] 80.1 µM | [7] 50 µM | [8] 77.6 µM | [9] 73.6 µM | [10] 76.6 µM | [12] 50 µM | [13] 50 µM | [15] 77.7 µM | [17] 64.9 µM | [18] 67.2 µM | [19] 73.7 µM | [20] 50 µM

Cc1nc(N(C)C)nc(OC(=O)N(C)C)c1C
inactive: all assays above

CN/C(=N\[N+](=O)[O-])NCc1cnc(Cl)s1
active: [12] 50 µM | [13] 17.8 µM
inactive: all other assays above

COc1ccc(-c2ccccc2)cc1NNC(=O)OC(C)C
inactive: all assays above

CNC(=O)N(C)c1nnc(C(C)(C)C)s1
inactive: [6]
